Data taken from PubChem BioAssay AID709 (SRMLSC, 2007).
About 3,600 (5.5%) of roughly 65,000 compounds were called active.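 The calls were made as follows: active = at 10 µM, mean starting fluorescence two-fold or more over control wells; inactive = the rest.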 Many of the other results were omitted from the sample, so actives are more common in it than they were.

test: intrinsic fluorescence of library compounds, ex339/em460 – biochemical, MLSMR library, data from DPM-DC assay, artefact control, profiling panel (AID 709); settings: compound autofluorescence, ex339/em460 nm, NADH buffer; at 10 µM; active compounds read high; 1 = no-compound wells, NADH background;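 also: signal is the first read of a kinetic run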

Fluorescence fold increase, inactive:
CCCOC(=O)Nc1sc2c(c1C(=O)OCC)CCC2 1.1
O=C(CC(NCCN1CCOCC1)C(=O)O)Nc1cccc(Cl)c1 (centres undefined) 1.1
C=CCNc1nnc(C)c2ccccc12 1.09
NC(=O)CSc1oc(-c2cccs2)nc1S(=O)(=O)c1ccccc1 1.22
NC(=O)C1CCN(C2OC(=O)c3ccccc32)CC1 (centres undefined) 1.08
CCOc1ccccc1N(CC(=O)NC1CCCCC1)C(=O)CCCC(=O)Nc1ccccn1 1.08
CCOC(=O)c1cn(CC(=O)Nc2ccc(C(C)C)cc2)nn1 1.16
COc1ccc(-n2c(C)cc(C(=O)CSc3nnc(-c4cccs4)o3)c2C)cc1 1.07
COc1ccc(OCC(=O)N2CCOCC2)cc1 1.05
Cc1nc2cc(-c3ccc(F)cc3)nn2c(N2CCOCC2)c1C 1.16
O=C(CN1C(=O)CCC1=O)Nc1ccc(S(=O)(=O)N2CCOCC2)cc1 1.15
O=C(NCc1cn2ccsc2n1)Nc1ccc(Cl)cc1 1.11
Cc1cc(C)cc(N(CC(=O)Nc2c(C)n(C)n(-c3ccccc3)c2=O)S(C)(=O)=O)c1 1.04
CCOC(=O)c1cc2n(c1N)-c1ccccc1C2=O 1.16
CCCCNC(=O)c1c[nH]c2ccc(S(=O)(=O)Nc3ccc(OCC)cc3)cc2c1=O 1.15
OCc1n[nH]c(CO)n1 1.04
Clc1cccc(-c2nc3nc4ccccc4nc3n2Cc2ccco2)c1 1.65
CC(=O)c1cc2c(cc1N)OCO2 1.13
O=C(Cc1ccccc1)n1nc(-c2ccccc2)nc1NCc1ccco1 1.13
Cc1cc(O)ccc1-c1cnc2ccccc2n1 1.05
O=C(CCN1C(=O)c2ccccc2C1=O)NCCN1CCOCC1 1.02
O=C(NCCC1=CCCCC1)C1CCN(Cc2cnn(-c3ccccc3)c2-n2cccc2)CC1 1.16
Cc1ccc(C(=O)OCC(=O)NCc2ccc3c(c2)OCO3)s1 0.99
O=C(O)C1CCCCC1C(=O)Nc1ccc(Cl)cc1 (centres undefined) 1.08
COCCNC(=O)c1snc2ccc(Cl)cc12 1.2
Cc1cc(C(=O)O)c(S(C)(=O)=O)s1 1.04
COc1ccccc1NC1=NC(c2ccc(Cl)cc2)N=C(N)N1 (centres undefined) 1.03
CCOC(=O)CSc1nnc(-c2ccco2)n1C 1.04
CCOC(=O)N1CCN(C(=O)CSc2ccc(Cl)cc2)CC1 1.07
CC1CN(C2CCN(C(=O)COc3ccccc3)CC2)CC(C)O1 (centres undefined) 1.1
O=C(NCc1ccco1)c1cc(-c2cccnc2)nc2ccc(Cl)cc12 1.17
CCCS(=O)(=O)N1CCCC(C(=O)N2CCN(c3ccccc3)CC2)C1 (centres undefined) 1.11
COc1ccc2[nH]c3ccc(OC)cc3c2c1 1.46
Cc1cc(C)c2c(c1)cc(C)c1nnc(SCC(=O)Nc3cc(C)on3)n12 1.09
CCOC(=O)/C=c1\s/c(=C\c2ccccc2OC)c(=O)n1CC(=O)N1CCOCC1 1.14
Cc1ccc2oc(=O)c3cnn(CC(=O)N4CCCCCC4)c3c2c1 1.04
C=CCN(CC=C)C(=O)CN1C(=O)c2ccccc2C1=O 1.04
COC(=O)c1[nH]c2ccccc2c1NC(=O)CN1CCCc2ccccc21 1.14
O=C(Nc1cnn(Cc2ccc(Cl)cc2)c1)C1CCCC1 1.03
CCCn1c(O)c(CN2CCCC(C)C2)c(C)c(C#N)c1=O (centres undefined) 1.26
CC(C)n1c(C(O)c2ccccc2)nc2ccccc21 (centres undefined) 1.13
Cc1cc(N2CCCC2)n2nc(C)c(-c3ccccc3)c2n1 1.68
CCOC(=O)CC1=CC(=O)Nc2ccccc2N1 1.15
O=C(CS(=O)(=O)Cc1ccccc1)NCC1CCCO1 (centres undefined) 1.1
CCOc1cc2c(cc1OCC)C(C(=O)O)C(c1ccc(OC)c(O)c1)N(C)C2=O (centres undefined) 1.02
COc1ccc(C2CC(c3ccc(C)cc3)Nc3nc(N)nn32)cc1 (centres undefined) 1.09
N#Cc1c2c(c(N3CCN(CCO)CC3)n3c1nc1ccccc13)CCCC2 1.53
CCOC(=O)N1CCN(C(=O)CN(C2CCCCC2)S(C)(=O)=O)CC1 1.07
Cc1ccc(-n2nc3c(c2NC(=O)CCC2CCCCC2)CS(=O)C3)cc1 (centres undefined) 1.14
O=C1CC(c2cccc(F)c2)C2=C(CCCC2=O)N1 (centres undefined) 1.17
CCCC(=O)Nc1ccc2c(c1)nc1n2CCSC1 1.21
C=C(C)c1cccc(C(C)(C)NC(=O)N2CCN(c3ncccn3)CC2)c1 1.1

Fluorescence fold increase, active:
O=C(NCCN1CCOCC1)[C@H](Cc1ccccc1)N1C(=O)c2ccccc2C1=O 2.12
Cn1c(-c2ccco2)nc2cc3ccccc3cc21 4.72
CC(=O)Nc1cc2ccc(OC(C)=O)cc2oc1=O 2.1
Cc1nc(Nc2ccc3c(c2)OCCO3)c2nnn(Cc3ccccc3Cl)c2n1 2.39
O=C(Nc1nncs1)c1ccccc1NS(=O)(=O)c1cccs1 2.5
COc1ccc2[nH]c3c(=O)n(Cc4ccco4)cnc3c2c1 3.87
CC(C)c1nc(N2CCOCC2)c(C#N)c2c1COC(C)(C)C2 2.28
C=CCn1c(N)c(S(=O)(=O)c2cccs2)c2nc3ccccc3nc21 3.9
CCOC(=O)c1csc(NC(=O)c2ccc(S(=O)(=O)N3CCCC3)cc2)n1 2.49
Cc1cccn2c(=O)c3cc(C(=O)NCc4ccccn4)n(C)c3nc12 5.03
O=C1CC(c2cccc(Br)c2)C2=C(CCCC2=O)N1 (centres undefined) 2.04
CCOc1nc(-c2ccc(OC)cc2)ccc1-c1noc(-c2cc(OC)c(OC)c(OC)c2)n1 3.92
